Results on nine compounds are retold here after PubChem BioAssay (NCATS).

In assay [1] the target is Mitogen-activated protein kinase 10 (Mus musculus) (UniProt Q61831). Briefly: JNK3 AlphaScreen Assay (AID 530; active = well fitted curve in either direction with a large enough effect, not every such curve was filed as active;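 note: kinase came from lysate of stimulated human HepG2 cells; signal reports phosphorylation of biotinylated GST-cJun 1-79 at Ser73 with 10 µM ATP; % is set by controls: 0 for no effect and ±100 for the full control effect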). In outline: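 Room-temperature AlphaScreen kinase assay; pre-activated HepG2 lysate as JNK3 source, biotin-GST-cJun(1-79) substrate, 10 uM ATP, compound 15 min preincubation.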
The nature of assay [2]: Cellular Toxicity (caspase-3) MRC-5 (AID 659).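 Note: 0% = DMSO basal and 100% = 10 µM staurosporine.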 In outline: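 Concentration-dependent caspase 3/7 activation is measured in human normal lung fibroblasts (MRC-5) following 16-hour treatment. AC50 values come from standard Hill-equation modeling of luminescence normalized to DMSO and 10 uM staurosporine.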
Assay [3] is described as follows: MultiTox-Fluor Cytotoxicity Assay - LYMP1-001 - Live Cells (AID 947). Note: potency is the fitted concentration of half-maximal effect.
Assay [4] can be described thus: MultiTox-Fluor Cytotoxicity Assay - LYMP1-002 - Dead Cells (AID 960). Note: nearly all actives have a fitted effect of over 60% in size. Note: potency is the fitted concentration of half-maximal effect. In outline: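 Human lymphoblastoid cells (LYMP1-002), 2500/well in complete medium, were exposed to compounds for 16 hr at 37 C. Dead-cell protease activity was read as bis-AAF-R110 fluorescence (Ex/Em 485/520), normalized to DMSO and 15 uM tetraoctylammonium bromide; AC50 from Hill fits.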
Assay [5] can be described thus: MultiTox-Fluor Cytotoxicity Assay - LYMP1-003 - Live Cells (AID 962). Note: potency is the fitted concentration of half-maximal effect. In outline: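 LYMP1-003 human lymphoblastoid cells (2500/well) in complete medium were preincubated 5 hr at 37 C, then exposed to compounds for 16 hr at 37 C. Live-cell protease cleavage of GF-AFC read by fluorescence (Ex/Em 405/510); AC50 from Hill fits.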
Assay [6] can be described thus: Cell Viability - LYMP2-005 (AID 967). Note: potency is the fitted concentration of half-maximal effect. The gist of the method: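 Human lymphoblastoid LYMP2-005 cells, 2,500 per well in complete medium, rested 5 h at 37C then compound-treated 24 h at 37C. Intracellular ATP read by CellTiter-Glo luminescence after 30 min at room temperature; AC50 from Hill-equation fits of concentration-response data.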
Assay [7] in a line: Cell Viability - LYMP2-011 (AID 969). Note: nearly all actives have a fitted effect of over 60% in size. Note: potency is the fitted concentration of half-maximal effect. In outline: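 Human lymphoblastoid cells (2500/well) were plated in complete medium, preincubated 5 hr at 37 C, then exposed to compounds for 24 hr at 37 C. Intracellular ATP was read by CellTiter-Glo luminescence, and AC50 came from Hill-equation concentration-response fits.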
The nature of assay [8]: Cell Viability - LYMP2-013 (AID 970). Note: nearly all actives have a fitted effect of over 55% in size. Note: potency is the fitted concentration of half-maximal effect. The gist of the method: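 Human lymphoblastoid cells, 2500/well, were preincubated 5 hr at 37 C, then treated with compounds for 24 hr at 37 C in complete medium. Intracellular ATP was read by CellTiter-Glo luminescence; AC50 from Hill-equation fits of concentration-response data.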
Assay [9] in a line: Cell Viability - LYMP2-015 (AID 971). Note: nearly all actives have a fitted effect of over 55% in size. Note: potency is the fitted concentration of half-maximal effect. In outline: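 Human lymphoblastoid cells (2500/well) in complete medium were preincubated 5 hr at 37 C, then compound-treated 24 hr at 37 C. Intracellular ATP was read by CellTiter-Glo luminescence after 30 min at room temperature; AC50 came from Hill-equation concentration-response fits.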
A short description of assay [10]: Cell Viability - LYMP2-023 (AID 975). Note: nearly all actives have a fitted effect of over 55% in size. Note: potency is the fitted concentration of half-maximal effect. The gist of the method:
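Human lymphoblastoid cells (2500/well) were preincubated 5 hr at 37 C, then exposed to compounds for 24 hr at 37 C in complete medium. Cellular ATP was read by CellTiter-Glo luminescence, and AC50 came from Hill-equation fits.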

A short description of assay [11]: Cell Viability - LYMP2-025 (AID 976). Note: potency is the fitted concentration of half-maximal effect. In outline:
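Human lymphoblastoid LYMP2-025 cells (2500/well) were pre-incubated 5 hr at 37 C, then treated with compounds for 24 hr at 37 C in complete medium. Viability was read as intracellular ATP by CellTiter-Glo luminescence; AC50 from Hill fits.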

Assay [12] in a line: Cell Viability - LYMP2-002 (AID 977).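 Note: compound exposure lasted 24 h at 37 °C.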 Note: potency is the fitted concentration of half-maximal effect. In outline:
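Cytotoxicity is scored as concentration-dependent loss of cellular ATP in a human lymphoblastoid line after 24 hr compound treatment at 37 C. AC50 is obtained by modelling concentration-response data with the Hill equation.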

Assay [13] is described as follows: Cell Viability - LYMP2-006 (AID 978). Note: nearly all actives have a fitted effect of over 60% in size. Note: potency is the fitted concentration of half-maximal effect. In outline: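 Human lymphoblastoid cells (LYMP2-006), 2500/well in complete medium, were treated with compound for 24 hr at 37 C. Cellular ATP was read by CellTiter-Glo luminescence after 30 min, and AC50 values came from Hill-equation fits of concentration-response data.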
Assay [14] in a line: Cell Viability - LYMP2-010 (AID 981). Note: nearly all actives have a fitted effect of over 55% in size. Note: potency is the fitted concentration of half-maximal effect. In outline:
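Human lymphoblastoid LYMP2-010 cells (2500/well) were preincubated 5 hr at 37 C, then exposed to compounds for 24 hr at 37 C in complete medium. Intracellular ATP was measured by CellTiter-Glo luminescence after 30 min at room temperature; AC50 from Hill-fitted concentration-response.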

Assay [15] can be described thus: Cell Viability - LYMP2-012 (AID 982). Note: potency is the fitted concentration of half-maximal effect.
A short description of assay [16]: Cell Viability - LYMP2-014 (AID 983). Note: nearly all actives have a fitted effect of over 50% in size. Note: potency is the fitted concentration of half-maximal effect. In outline:
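Human lymphoblastoid cells (2500/well) were pre-incubated 5 hr at 37 C, then exposed to compounds in complete medium for 24 hr at 37 C. Intracellular ATP was read by CellTiter-Glo luminescence after 30 min at room temperature; AC50 from Hill fits.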

Assay [17] in a line: Cell Viability - LYMP2-026 (AID 989). Note: nearly all actives have a fitted effect of over 50% in size. Note: potency is the fitted concentration of half-maximal effect. The gist of the method: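 Human lymphoblastoid cells (2500/well) in complete medium were preincubated 5 hr at 37 C, then exposed to compounds for 24 hr at 37 C. Cellular ATP was read by CellTiter-Glo luminescence; AC50 from Hill-equation fits of concentration-response data.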
A short description of assay [18]: Cell Viability - HUV-EC-C (AID 542). Note: nearly all actives have a fitted effect of over 35% in size. Note: potency is the fitted concentration of half-maximal effect. The gist of the method: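 HUV-EC-C normal human vascular endothelial cells, 1000 cells/well, pre-incubated 5 hr at 37 °C, then exposed to compounds for 40 hr at 37 °C in complete medium. Viability measured as intracellular ATP by CellTiter-Glo luminescence; AC50 from Hill fits.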
The nature of assay [19]: Cellular Toxicity (caspase-3) H-4-II-E (AID 663).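 Note: cells exposed to compound for 16 hr before readout.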 As to conditions: H-4-II-E rat hepatoma; Potency: caspase-3 activation; caspase-3 activation: at 92.2 µM (top of the series), scaled: DMSO 0%, 100 µM tamoxifen 100%. The gist of the method: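 Apoptosis induction is scored as increased luminescence from caspase 3/7 substrate cleavage in rat hepatoma H-4-II-E cells exposed to compound for 16 hr. Activity is scaled between DMSO and 100 uM tamoxifen.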

Assay [20] can be described thus: Cell Viability - LYMP1-002 - Assay at 24 hr (AID 993). Note: potency is the fitted concentration of half-maximal effect. In outline: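 Human lymphoblastoid LYMP1-002 cells, 2500/well in complete medium, were treated with compounds for 24 h at 37 C; intracellular ATP was read by CellTiter-Glo luminescence. AC50 values came from Hill-equation fits of qHTS concentration-response data.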

Each structure is given as a SMILES string. Unmarked numbers belong to inactive results. Results filed as inconclusive are left out. Active and inactive are the calls of the source. Unless noted, calls come from the whole dose curve; as a rule, active = well fitted curve in the direction sought with a large enough effect; inconclusive = small, poorly fitted or top-dose-only effect, or another doubt; inactive = no such curve, though single readings can be large; an effect the other way counts as inactive or inconclusive.

Take `COc1cc2c(c(OC)c1OC)-c1ccc(OC)c(=O)cc1[C@H](NC(C)=O)CC2`: the Potency result in [1] was “inactive”.
Consider `C=CC(=O)OCCOCCOC(=O)C=C`, for which the Potency entry in [1] is “inactive”. Besides, the result in [2] was inactive. Moreover, the Potency in [3] was 31.6 µM (active); in assay [4] it was 25.1 µM (active); in assay [5], 31.6 µM (active); in assay [6], 10 µM (active); in assay [7], 20 µM (active); in assay [8], 25.1 µM (active). Also, the Potency was 15.8 µM (active) in assay [9]; 25.1 µM (active) in assay [10]; 31.6 µM (active) in assay [11]; 25.1 µM (active) in [12]; 25.1 µM (active) in assay [13]; 15.8 µM (active) in [14]. The Potency in [15] is 12.6 µM (active); in assay [16], 20 µM (active); in assay [17], 20 µM (active).
As to `O=C1OC(O)C(C(Cl)Cl)=C1Cl` (stereo not given), the Potency entry in assay [1], in assay [18] and in [3] was “inactive” throughout. The outcome in [2] was inactive. For the same compound, in [19], the caspase-3 activation is 24.6%. The Potency is 31.6 µM (active) in assay [4]; 15.8 µM (active) in [6]; 25.1 µM (active) in assay [7]; 25.1 µM (active) in assay [8]; 25.1 µM (active) in assay [9]; 20 µM (active) in [10]. The Potency in assay [11] is 31.6 µM (active); in assay [12] it was 25.1 µM (active); in [13], 25.1 µM (active); in assay [14], 15.8 µM (active); in assay [15], 20 µM (active); in [16], 25.1 µM (active). Also, the Potency in assay [17] is 25.1 µM (active).
As for `Oc1ccc2cc(SSc3ccc4cc(O)ccc4c3)ccc2c1`, the call in assay [2] was inactive. Also, the caspase-3 activation in [19] is 4.17%. The Potency result in assay [4] and in assay [11] was “inactive” in each case. In addition, the Potency in assay [8] is 50.1 µM (active); in assay [13] it was 50.1 µM (active); in assay [14], 39.8 µM (active); in assay [15] it was 50.1 µM (active); in [20] it was 50.1 µM (active).
With `C/C=C1\C(=O)C[C@H]2[C@@H]3CCC4=CC(=O)CC[C@]4(C)[C@H]3CC[C@]12C`, the Potency result in assay [1], in [3], in [5], in [6], in [9] and in [10] was “inactive” each time. Further, the Potency entry in [11], in assay [12], in assay [17] and in assay [20] was “inactive” each time. For the same compound, the caspase-3 activation in [19] is 22.9%. In addition, the Potency in assay [4] is 25.1 µM (active).
On to `c1cc(OCC2CO2)cc(OCC2CO2)c1` (stereo not given), for which, in assay [20], the Potency result is “inactive”.
Take `CC(=O)Nc1ccc(C(=O)CCl)cc1`: the Potency result in assay [1] is “inactive”. In addition, the Potency in assay [18] is 50.1 µM (active); in [3], 20 µM (active); in assay [4], 15.8 µM (active); in [5], 31.6 µM (active); in assay [7] it was 6.31 µM (active); in assay [8] it was 6.31 µM (active). For the same compound, the Potency in assay [9] is 5.01 µM (active); in assay [10], 7.94 µM (active); in [11] it was 10 µM (active); in assay [12], 7.94 µM (active); in assay [13], 10 µM (active); in assay [14] it was 3.98 µM (active). In addition, the Potency is 5.01 µM (active) in [15], 7.94 µM (active) in assay [16], 7.94 µM (active) in [17] and 25.1 µM (active) in assay [20]. In [2], the result was inactive.
As to `O=C=Nc1ccc(Cc2ccc(N=C=O)cc2)cc1`, the Potency entry in [18], in assay [3], in [5], in assay [6], in assay [7] and in assay [8] was “inactive” throughout. The Potency entry in assay [9], in [10], in [11], in [12], in assay [13] and in [14] was “inactive” each time. Further, the Potency result in assay [15], in [16], in assay [17] and in [20] was “inactive” in each case. The result in assay [2] was inactive. In addition, in [19], the caspase-3 activation was 1.23%.
In the case of `C[C@H](O)[C@@H]1C(=O)N2C(C(=O)O)=C(SCCN=CN)C[C@@H]12`, the Potency entry in assay [1] is “inactive”.
